EP2 antag: human EP2 receptor antagonists, primary screen, TR-FRET cAMP, C6 glioma cells; inhibition, % at 25 µM; C6 glioma cells expressing human EP2; cells stimulated with saturating PGE2; Prostaglandin E2 receptor EP2 subtype (Homo sapiens), P43116; 260,000 tested, 0.52% active;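 active = percent inhibition above 40 after rounding to a whole number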;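 also: rat C6 glioma host cells with rolipram phosphodiesterase inhibitor present; the protocol text gives 20 µM as final concentration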
EP2 modulator: EP2 receptor modulators, cAMP readout, primary screen, cell-based, HTRF cAMP, PGE2 stimulation | EP2-expressing cells, cAMP HTRF FRET, PGE2 co-stimulation | induction, % at 25 µM | 260,000 tested, 0.83% active | AID 940, 2007 | Prostaglandin E2 receptor EP2 subtype (Homo sapiens), P43116;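 active = compounds whose cAMP rise, as percent of the full-agonist control response, exceeds 60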;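 also: rat C6 glioma line stably carrying human EP2 under a CMV promoter; the protocol text gives 20 µM as final concentration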
S1P3 antagonist: S1P3 receptor antagonists, primary screen, cell-based | Sphingosine 1-phosphate receptor 3 (Homo sapiens), Q99500 | 170,000 tested, 0.27% active | CHO S1P3 NFAT-BLA reporter, FRET fluorescence, antagonist mode | inhibition, % at 4.98 µM;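 active = inhibition above the plate cutoff, the mean inhibition of test wells on that plate plus 3 SD, cut at about 28% in these data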;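 also: cells challenged with S1P at its EC80 of 0.8 µM; blue over green emission ratio from cleaved BLA substrate after 4 h stimulation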
Cl transport mod: KCC2 cotransporter modulators, thallium flux, primary screen, cell-based, HEK293 KCC2, FluoZin-2 fluorescence, MLSMR | Solute carrier family 12 member 5 (Homo sapiens), Q9H2X9 | 190,000 tested, 2.2% active | B-score of Tl+ flux slope (higher = more flux/activation; lower = inhibition) at 10 µM | KCC2 cells, thallium flux FluoZin-2 fluorescence;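 active = thallium flux slope and its plate-corrected score both differing from the plate sample mean at a set confidence after two filtering rounds, in either direction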;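 also: slope of fluorescence scaled to starting intensity during 10 to 20 s after thallium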
Target sequence (Q9H2X9 whole entry, looked up): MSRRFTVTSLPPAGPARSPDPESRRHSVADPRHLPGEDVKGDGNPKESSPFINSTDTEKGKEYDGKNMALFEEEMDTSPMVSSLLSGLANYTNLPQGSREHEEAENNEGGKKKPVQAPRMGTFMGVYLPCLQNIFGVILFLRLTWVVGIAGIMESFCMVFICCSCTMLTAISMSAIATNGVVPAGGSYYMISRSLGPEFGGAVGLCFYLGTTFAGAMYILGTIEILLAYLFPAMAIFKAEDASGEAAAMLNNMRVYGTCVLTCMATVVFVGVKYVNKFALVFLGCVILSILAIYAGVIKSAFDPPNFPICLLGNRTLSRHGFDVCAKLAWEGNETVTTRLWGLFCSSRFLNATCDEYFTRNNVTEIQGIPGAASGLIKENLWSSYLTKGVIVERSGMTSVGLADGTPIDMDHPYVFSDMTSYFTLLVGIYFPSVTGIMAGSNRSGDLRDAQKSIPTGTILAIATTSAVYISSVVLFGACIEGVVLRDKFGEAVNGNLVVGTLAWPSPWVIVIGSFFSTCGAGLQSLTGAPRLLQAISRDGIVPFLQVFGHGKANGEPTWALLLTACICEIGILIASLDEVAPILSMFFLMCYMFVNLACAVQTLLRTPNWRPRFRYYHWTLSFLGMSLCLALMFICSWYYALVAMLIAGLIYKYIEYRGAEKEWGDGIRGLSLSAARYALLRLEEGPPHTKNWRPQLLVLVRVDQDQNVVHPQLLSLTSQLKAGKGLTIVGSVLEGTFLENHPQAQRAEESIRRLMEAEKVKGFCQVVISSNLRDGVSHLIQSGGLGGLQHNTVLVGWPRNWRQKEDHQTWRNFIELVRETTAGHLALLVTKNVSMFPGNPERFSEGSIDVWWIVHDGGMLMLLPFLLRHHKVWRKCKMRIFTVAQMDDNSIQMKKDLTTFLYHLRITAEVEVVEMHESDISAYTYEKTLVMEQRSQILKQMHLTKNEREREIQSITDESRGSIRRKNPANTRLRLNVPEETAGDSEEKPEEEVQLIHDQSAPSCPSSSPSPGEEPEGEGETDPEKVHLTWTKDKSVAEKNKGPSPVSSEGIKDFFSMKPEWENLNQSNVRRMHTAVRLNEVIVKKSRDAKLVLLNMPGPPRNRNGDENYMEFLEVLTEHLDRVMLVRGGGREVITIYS
Of the large screens only hits and unclear results are named; the others gave an inactive call. An excerpt weighted towards active compounds, which were near 3.1% of everything screened.

Cc1ccc2cc(C)c(SCC(=O)N3CCCC(C)C3)nc2c1 (configuration not stated)	EP2 modulator 62 (no result: S1P3 antagonist, Cl transport mod)
Cc1ccc2[nH]c(=O)c(C(c3nnnn3C3CCCCC3)N3CCN(c4ccccc4)CC3)cc2c1 (configuration not stated)	none (no result: S1P3 antagonist, Cl transport mod)
O=C(Nc1ccc(Cl)c(C(F)(F)F)c1)NC1CC2CCCC(C1)N2Cc1ccccc1 (configuration not stated)	EP2 antag 51
Cc1nnc(Sc2nc3c(c(=O)n(C)c(=O)n3C)n2Cc2ccccc2Cl)s1	none (no result: EP2 modulator)
COc1ccc(OCCCC(=O)Nc2cccc(C(C)=O)c2)cc1	EP2 antag 51.3
COCCNC(=O)c1c(NC(=O)COc2ccccc2C)sc2c1CCCC2	none (no result: S1P3 antagonist, Cl transport mod)
CC1(c2ccccc2)CC(C)(C)N2C(=O)Cc3cccc1c32 (configuration not stated)	EP2 modulator 61.8
O=C(NC(=S)N1CCN(c2ccc([N+](=O)[O-])cc2)CC1)c1ccc(F)cc1	Cl transport mod 25
CC(C)Sc1nc2c(c(=O)n(C)c(=O)n2C)n1Cc1ccccc1Cl	EP2 modulator 62 (no result: S1P3 antagonist, Cl transport mod)
Cc1nc(=S)c2ccccc2[nH]1	none (no result: S1P3 antagonist, Cl transport mod)
COc1ccccc1NC(=O)C1=C(C)NC2=C(C(=O)CC(C)(C)C2)C1c1cccs1 (configuration not stated)	EP2 modulator 62.8 (no result: S1P3 antagonist, Cl transport mod)
Oc1[nH]c2c(Cl)cc(Cl)cc2c1N=NC(=S)NCC1CCCO1 (configuration not stated)	Cl transport mod 56
CCCc1nc(SCC(=O)Nc2nc3c(s2)CCCC3)c2ccccc2n1	none (no result: EP2 antag, S1P3 antagonist, Cl transport mod)
CCc1cccc(CC)c1NC(=O)C1CC(=O)N(c2ccc(OC)cc2)C1 (configuration not stated)	none (no result: S1P3 antagonist, Cl transport mod)
CC(C)NC(=O)CN1CCCC1c1nc(-c2ccc(F)cc2)n[nH]1 (configuration not stated)	none (no result: S1P3 antagonist, Cl transport mod)
COc1ccc(-c2nc(NC(=O)c3[nH]c(C)c(C(C)=O)c3C)sc2C)cc1	EP2 antag 99.8
Nc1[nH]c(=S)[nH]c(=O)c1N=Nc1c(Br)cc(S(N)(=O)=O)cc1Br	EP2 antag 50.8 (no result: S1P3 antagonist, Cl transport mod)
Cc1cc(C)cc(NC(=O)Nc2ccc3c(c2)N(C)C(=O)CS3)c1	EP2 antag 43.3 (no result: S1P3 antagonist)
COc1cc(NC(=O)CNCc2cccs2)ccc1-n1cnnn1	none (no result: S1P3 antagonist, Cl transport mod)
CCN(c1ccccc1)S(=O)(=O)c1ccc(Cl)c(NC(=O)Nc2ccc(Cl)cc2C#N)c1	EP2 modulator 60.6
CCCN1C2CCCC1CC(NC(=S)Nc1ccccc1)C2 (configuration not stated)	none (no result: S1P3 antagonist, Cl transport mod)
C/C(Cl)=C/Cn1c(NCc2ccco2)nc2c1c(=O)n(C)c(=O)n2C	none (no result: S1P3 antagonist, Cl transport mod)
Cc1ccc(S(=O)(=O)Nc2ccc(Cl)cc2C(=O)c2ccccc2)cc1	none
COc1ccc2c(CN(CCCn3ccnc3)Cc3ccc(C)s3)c[nH]c2c1	none (no result: S1P3 antagonist, Cl transport mod)
O=C(Nc1nnc(-c2ccco2)s1)c1ccccc1	EP2 antag 46.2
Cc1cc2sc3ccccc3c(=O)c2c(C)c1O	none
COC(=O)CCCCC(=O)C1C(=O)CC(C)(C)C(C(=O)OC)C1=O (configuration not stated)	none
c1ccc2cc(-c3cc(-c4cc(-c5ccc6ccccc6c5)on4)no3)ccc2c1	EP2 antag 45 (no result: S1P3 antagonist, Cl transport mod)
COc1cccc(C(=O)Nc2ccc(F)cc2F)c1	none (no result: S1P3 antagonist, Cl transport mod)
O=C(NCCCN1CCC(Cc2ccccc2)CC1)C1CC(=O)N(C2CCCC2)C1 (configuration not stated)	S1P3 antagonist 103.5
O=C(NCc1ccco1)c1cccc(NC(=O)c2ccccc2)c1	none (no result: Cl transport mod)
S=c1[nH]nc(C2CCCCC2)n1/N=C/C(Cl)=C\c1ccccc1	none
CC1=NN(c2ccccc2)C(=O)C1C(=O)c1ccc(Cl)cc1 (configuration not stated)	Cl transport mod 7.85 (no result: EP2 antag, S1P3 antagonist)
O=c1c2ccccc2nc(-c2cccc(Cl)c2)n1O	Cl transport mod 18
O=C(CSc1nc(CCC2CCCC2)nc2ccccc12)NCc1ccc2c(c1)OCO2	Cl transport mod 21
O=C(NC1CCCC1)C(c1ccccc1Cl)N(Cc1ccco1)C(=O)Cc1cccs1 (configuration not stated)	EP2 modulator 63.5 (no result: S1P3 antagonist, Cl transport mod)
Oc1c(N=NC(=S)Nc2ccccc2F)c2ccccc2n1Cc1cccc(Cl)c1	none
Cn1cc(Br)c(C(=O)Nc2sc3c(c2C(N)=O)CCC3)n1	EP2 antag 40 (no result: S1P3 antagonist)
Cc1cc(C(=O)NC(=S)Nc2ccccc2N2CCCC2)ccc1[N+](=O)[O-]	none
Cc1ccc(NC(=O)CCCSc2nc(-c3ccco3)cc(C(F)(F)F)n2)cc1	none (no result: S1P3 antagonist, Cl transport mod)
CCS(=O)(=O)N1Cc2ccccc2CC1C(=O)NCC12CC3CC(CC(C3)C1)C2 (configuration not stated)	none (no result: S1P3 antagonist)
Cc1cc(C)c(OCC(=O)Nc2ccc(NC(=O)c3ccco3)cc2)c(Cl)c1	none (no result: S1P3 antagonist, Cl transport mod)
CCCc1nn(-c2ccccc2)c2c1C(c1ccc(OC)c(OCC)c1)C(C#N)=C(N)O2 (configuration not stated)	none (no result: S1P3 antagonist, Cl transport mod)
C#CCNC1CCN(Cc2ccccc2)CC1c1ccccc1 (configuration not stated)	none (no result: EP2 antag, S1P3 antagonist, Cl transport mod)
COc1cc(NC(=O)CSc2nnc3c4c5c(sc4nc(C)n23)CCCC5)cc(OC)c1	none (no result: S1P3 antagonist, Cl transport mod)
CCOC(=O)c1c(-c2ccc(OC)c(OC)c2)csc1NC(=O)CCCl	none (no result: S1P3 antagonist, Cl transport mod)
Cc1ccn(CCC(=O)NCCn2nc3c(C)cc4ccccc4n3c2=O)n1	none (no result: S1P3 antagonist, Cl transport mod)
COC(=O)c1cc(NC(=O)c2c(Cl)cnn2C)cc(C(=O)OC)c1	none
COc1ccc(C)cc1NC(=O)C(=O)NNC(=O)COc1ccc(Cl)cc1	Cl transport mod 78
CCc1[nH]nc2c1C(c1ccc(Br)s1)C(C#N)=C(N)O2 (configuration not stated)	EP2 antag 44.3, Cl transport mod -4.44 (no result: S1P3 antagonist)
O=C(CSc1nc2ccccc2s1)c1sc2sc3ccccc3[n+]2c1O	EP2 antag 65.6 (no result: S1P3 antagonist, Cl transport mod)
COc1ccccc1CN(C)CC(=O)Nc1ccc(Cl)cc1F	none
CCn1c(CN2CCCC(O)C2)nc2ccccc2c1=O (configuration not stated)	none (no result: S1P3 antagonist, Cl transport mod)
Cc1cc(C)nc(Sc2ncnc3sc4c(c23)CCC4)n1	Cl transport mod 7.6 (no result: S1P3 antagonist)
Oc1c(Cl)cc(Cl)c2c1NCCC2	Cl transport mod 14 (no result: EP2 antag)
CN(C)c1ccc(NC(=O)CSc2nc(N)c(C(=O)Nc3ccc(N(C)C)cc3)s2)cc1	EP2 antag 41 (no result: S1P3 antagonist)
COc1ccc(/C=C/C(=O)NC(=S)NNC(=O)c2ccco2)cc1	Cl transport mod 11 (no result: S1P3 antagonist)
O=C(CNS(=O)(=O)c1ccc2ccccc2c1)NCCc1ccccn1	none
CCOc1ccccc1NC(=O)C1OC2OC3(CCCCC3)OC2C2OC3(CCCCC3)OC12 (configuration not stated)	EP2 antag 50 (no result: S1P3 antagonist, Cl transport mod)

Screening data (PubChem)
